Pol iota inh – qHTS for Inhibitors of Polymerase Iota; DNA polymerase iota (Homo sapiens), Q9UNA4; Pol iota fluorescent replication assay, 10 min; Potency, µM (series often up to 115 µM), for inactives: at the top dose activity, negative = inhibition, actives largely listed as inhibitors; hit rate 1% among 390,000; AID 588590, 2011
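Fluorescent replication assay read twice, at 0 min and 10 min after adding 50 nM (final) substrate. Enzyme (10 nM) and compounds were first incubated 15 min at room temperature; enzyme-free buffer wells were negative controls.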
WRN inhibitor – qHTS for Inhibitors of WRN Helicase. hit rate 0.46% among 360,000. Bifunctional 3'-5' exonuclease/ATP-dependent helicase WRN (Homo sapiens), Q14191. Potency, µM (titrated, usually from 114 µM), for inactives: at the highest dose activity change, negative = inhibition, most hits filed as inhibitors. WRN helicase unwinding, fluorescent forked duplex, kinetic; also: % is scaled to controls: 0 for no effect and ±100 for the full control effect; nearly all actives have a fitted effect of over 55% in size
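WRN at 20 nM final was preincubated with compound for 15 min at room temperature; reaction started with 100 nM forked duplex oligonucleotide carrying fluorophore and quencher plus 2 mM ATP (final). Unwinding followed kinetically by red fluorescence (ex 525/em 598 nm).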
Pol eta inh – qHTS for Inhibitors of Polymerase Eta; hit rate 1.2% among 390,000; recombinant Pol eta, fluorescent DNA replication assay; Potency, µM (top dose mostly 114 µM), for the others: top-dose activity change, negative = inhibition, usual class: inhibitors; also: % is scaled to controls: 0 for no effect and ±100 for the full control effect
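Pol eta (10 nM) was preincubated with compounds for 15 min at room temperature, after which fluorescent replication substrate (50 nM final) was added to start the reaction. Fluorescence was read kinetically at 0 and 10 min.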
POLB inh – qHTS Assay for Inhibitors of DNA Polymerase Beta; P06746; Pol beta primer extension/strand displacement, fluorescence kinetic; Potency, µM (highest dose often 114 µM), for the others: at the highest dose activity change, negative = inhibition, actives largely listed as inhibitors; hit rate 1.3% among 340,000; AID 485314, 2010; also: % is scaled to controls: 0 for no effect and ±100 for the full control effect
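10 nM enzyme + cpd, 15 min RT; start with substrate 50 nM final; read 0 min and after 10 min RT. Corrected, normalized data; 4-parameter Hill curve fit.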
POLK inh – qHTS for Inhibitors of Polymerase Kappa | Potency, µM (series often up to 107 µM), for inactives: top-dose activity, negative = inhibition, most hits filed as inhibitors | hit rate 0.53% among 400,000 | DNA polymerase kappa (Homo sapiens), Q9UBT6 | purified Pol kappa, fluorescent DNA synthesis assay, 10 min | AID 588579, 2011; also: % is scaled to controls: 0 for no effect and ±100 for the full control effect
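First, compounds were pin-transferred onto 10 nM Pol kappa. After 15 min at room temperature, substrate was added to 50 nM final. Fluorescence was then measured kinetically at 0 and 10 min.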
An asterisk follows results filed as active; ? = inconclusive; · = not tested or not shown; [ ] = another dose, or the depositor's remark. Rows were chosen to be rich in hits. Some 2.3% of all compounds tested hit in one or more screens of this group. Calls follow the shape of the dose curve; as a rule, active = well fitted curve in the direction sought with a large enough effect; inconclusive = small, poorly fitted or top-dose-only effect, or another doubt; inactive = no such curve, though single readings can be large; an effect the other way counts as inactive or inconclusive. Potency is read from the fitted curve at half-maximal effect.

SMILES	Pol iota inh	WRN inhibitor	Pol eta inh	POLB inh	POLK inh
COC(=O)c1ccc2c(c1O)C(=O)c1ccccc1C2=O	?	-35%	-8%	-3%	-8%
C/C=C/c1ccc(OCCCNC2CCCC2)c(OC)c1	?	-7%	-10%	-4%	2%
O=C1/C(=C/c2ccccc2Cl)SC(=S)N1CCC(=O)N1CCCCC1CCO (centres undefined)	25µM*	-6%[11.6 µM]	-12%	1%	?
CCCCn1c(SCC(=O)c2ccc(O)c(O)c2)nc2ccsc2c1=O	?	?	8.9µM*	?	-22%
O=C(Nc1ccc(N2CCOCC2)cc1N1CCOCC1)c1ccc([N+](=O)[O-])cc1	25%	-19%	?	18%	-11%
O=c1c(Cl)c(Cl)cnn1Cc1nnc(-c2ccccc2Br)o1	?	-35%[57.1 µM]	79µM*	40µM*	-17%
Cc1ccc2c(CC(=O)OCc3cc(=O)n4c(n3)sc3ccccc34)coc2c1	?	?	10µM*	10µM*	?
CC[Si](CC)(CC)O[C@H]([C@@H](C)COCOC)[C@@H](C)COCc1ccc(OC)cc1	30%	·	·	·	-4%
CN(C)c1ccc(/C=C/c2ccnc3ccc(Br)cc23)cc1	13%	·	·	·	2%
COc1ccc(/C=N/Nc2nncn2N)cc1Br	8.9µM*	-11%	-26%	-4%	-1%
CCOC(=O)c1c(C)[nH]c(C)c1S(=O)(=O)N1CCCC(C(=O)N2CCN(c3cc(C)ccc3C)CC2)C1 (centres undefined)	8%	·	-15%	24%	-5%[60.1 µM]
COc1ccc(-c2coc3cc(O)ccc3c2=O)c(OC)c1O	·	·	·	·	-1%[60.1 µM]
Cc1nc(S/C(=C/c2ccc(-c3cc(Cl)ccc3C)o2)C(=O)O)n[nH]1	?	-7%[11.6 µM]	?	?	?
NC1=NC(=Nc2cccc(S(N)(=O)=O)c2)c2ccccc21	15%	4%	-20%	101%	8%
O=C(O)C1C2C=CC(C2)C1C(=O)NCc1cccs1 (centres undefined)	47%	-5%	-13%	?	0%
CCOc1ccc(N(C(=O)OC(C)(C)C)C(=O)c2ccc(O[Si](C)(C)C(C)(C)C)cc2)c(I)c1	-6%	·	·	·	-14%
CCc1cc2c(=O)c(-c3nc4ccccc4n3C)c(COCC(=O)O)oc2cc1O	25%	-6%	-15%	1%	-7%
COc1ccc(NC(=O)CCS(=O)(=O)c2ccc(Br)s2)cc1	?	-7%[11.6 µM]	50µM*	32µM*	?
COc1cc(N)c(N)cc1OC	22µM*	·	·	·	-21%
CC(=O)N1c2ccc(S(=O)(=O)NCC3CCC(C(=O)N4CCC(C)CC4)CC3)cc2CC1C (centres undefined)	79µM*	2%	-14%	23%	-14%
CC[C@H]1OC(=O)[C@H](C)C(=O)[C@H](C)[C@@H](OC2O[C@H](C)C[C@H](N(C)C)[C@@H]2O)[C@@](C)(OC)C[C@@H](C)C(=O)[C@@H](C)C2N(CCCCn3cnc(-c4cccnc4)c3)C(=O)O[C@@]21C (some centres undefined)	·	·	·	·	1%[19.4 µM]
Cc1ccc(S/C=C\C(=O)c2ccccc2)cc1	79µM*	-15%	-14%	21%	-23%
CCOc1ccc(NC(=O)CSc2nnc(-c3ccccc3)n2N)cc1	-1%	-21%	?	22µM*	-14%
Cc1ccc(-c2nsc(NC(=O)c3oc4cc(C)c(Cl)cc4c3C)n2)cc1	24%	·	-5%	4%	-1%
COc1cccc(CNC(=O)Cn2cc3c(n2)-c2c(oc(C(=O)N4CCCC4)c2C)CC3)c1OC	20%	·	-4%	-1%	-7%
SMILES	Pol iota inh	WRN inhibitor	Pol eta inh	POLB inh	POLK inh
COc1ccc(S(=O)(=O)NCc2cccs2)cc1	-14%	-8%	-4%	25µM*	-27%
NNC(=O)c1cc(O)c(O)c(O)c1	?	-16%[57.1 µM]	-1%	3.2µM*	56µM*
O=C(O)c1ccc(/C=C/C(=O)c2ccc3c(c2)OCCCO3)cc1	?	-9%[11.6 µM]	22µM*	9%	-3%
N#Cc1c2c(c(-c3ccco3)[nH]c1=O)CCCC2	28µM*	?	-6%	2%	?
Cc1ccccc1-n1nc(CO)c(C(=O)NCC(c2ccccc2)c2ccccc2)n1	8%	·	-10%	15%	4%
CC[C@]1(O)C[C@H]2CN(CCc3c([nH]c4ccccc34)[C@@](C(=O)OC)(c3cc4c(cc3OC)N(C=O)[C@H]3[C@@](O)(C(=O)OC)[C@H](OC(C)=O)[C@]5(CC)C=CCN6CC[C@]43[C@@H]65)C2)C1	-3%	·	·	·	-8%[60.1 µM]
O=c1c(O[C@@H]2O[C@H](CO)C(O)C2O)c(-c2ccc(O)c(O)c2)oc2cc(O)cc(O)c12 (some centres undefined)	35µM*	-22%	?	·	25µM*
COc1ccccc1NC(=O)c1ccc(-c2nc(COc3ccc(C)cc3)c(C)o2)cc1	19%	·	-13%	?	-8%
Cc1ccccc1Cn1ccc(NC(=O)c2cc3ncc(Br)cn3n2)n1	12%	-7%	-3%	20µM*	-2%
CCC(C)[C@H](NC(=O)N1CC(=O)Nc2ccccc21)C(=O)N1CCC[C@H]1C(=O)O (some centres undefined)	79µM*	-1%	-18%	3%	11%
CCC(=C(CC)c1ccc(O)cc1)c1ccc(O)cc1	·	·	·	·	-6%[12 µM]
CCC(=O)N1CCc2cc(Br)cc(S(=O)(=O)N3CCCC(C(=O)NCc4ccccc4)C3)c21 (centres undefined)	79µM*	·	-7%	3%	-12%
CCCCCC(=O)N/N=C/c1ccc([N+](=O)[O-])o1	-26%	-16%	-9%	6%	-25%
Cc1ccc(-c2cc(C(=O)Nc3ccc(S(=O)(=O)Nc4onc(C)c4C)cc3)c3ccccc3n2)cc1	43%	1%[11.6 µM]	89µM*	?	-10%
C=C1C[C@@]23CC[C@H]4[C@@](C)(CCC[C@@]4(C)C(=O)O)[C@@H]2CC[C@]1(O)C3	·	·	·	·	-2%[60.1 µM]
CCN(CC)CCNC(=O)c1ccc2c(c1)NC(=O)C(CS(=O)(=O)Cc1ccc(F)cc1Cl)N2 (centres undefined)	4%	·	-2%	8%	-10%[60.1 µM]
CCO/C=C1\SC(=S)N(c2ccc(Cl)cc2)C1=O	25µM*	?	-9%	?	-15%
COc1cc2nc(N3CCCN(C)CC3)nc(NC3CCN(C)C3)c2cc1OC (centres undefined)	-9%	·	·	·	-31%
COc1cc(/C=N/NC(=O)c2cccnc2)ccc1OCC(=O)Nc1ccc(C)cc1	?	-4%	?	13µM*	?
CCOC(=O)NC1(Nc2cccc(Cl)c2)Oc2ccccc2O1	25µM*	-17%	-11%	4%	?
CC(C)CCNC(=O)c1c[nH]c2ccc(S(=O)(=O)N3CCC4(CC3)OCCO4)cc2c1=O	7%	-14%	-1%	35µM*	-3%
Cc1ccc(S(=O)(=O)c2ncccc2[N+](=O)[O-])cc1	24%	50µM*	5%	0%	16%
CCCNC(=O)NS(=O)(=O)c1ccc(Cl)cc1	-4%	0%	-11%	5%	-4%[60.1 µM]
CCc1ccc(OC(=O)/C=C/c2ccco2)cc1	?	-9%	-6%	35µM*	?

Compound activity as filed in PubChem.
